PubChem BioAssay (NCI)
Where “and” joins values, the source holds several entries; their conditions need not be identical. Identical values can stand only once. Compounds without any hit were thinned out: in the full panel of roughly 83,000, 20% have a hit.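 Plates (96-well) were seeded with cells, treated with compound at one concentration, and incubated for 48 hours before percent growth was determined.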

Columns and labels:
Test in all cases: NCI-60 one-dose screen, 48 h (100 = growth as untreated, 0 = no growth, -100 = all killed)
Conditions in all cases: 10 µM unless noted; active means growth percent below 10; inactive means the rest
SK-MEL-2 melanoma = system: SK-MEL-2 melanoma
EKVX NSCLC = system: EKVX NSCLC
SN12C renal = system: SN12C renal
UO-31 renal = system: UO-31 renal
TK-10 renal = system: TK-10 renal
ACHN renal = system: ACHN renal
CAKI-1 renal = system: CAKI-1 renal
A498 renal = system: A498 renal
CCRF-CEM leukemia = system: CCRF-CEM leukemia
MOLT-4 leukemia = system: MOLT-4 leukemia

Measured: growth

COCCCNC1=C(C#N)C(=O)NC(c2cccs2)S1 (stereo not drawn)
inactive: SK-MEL-2 melanoma 119% | EKVX NSCLC 84% | SN12C renal 93% | UO-31 renal 76.3% | TK-10 renal 92.5% | ACHN renal 97.5% | CAKI-1 renal 92.7% | A498 renal 133% | CCRF-CEM leukemia 114% | MOLT-4 leukemia 172%

CC1(C)OC(=O)C(=Cc2ccc(C#N)cc2)C(=O)O1
inactive: SK-MEL-2 melanoma 93.7% | EKVX NSCLC 102% | SN12C renal 104% and 112% | UO-31 renal 94.3% and 87.1% | TK-10 renal 98.3% and 101% | ACHN renal 108% and 98.1% | CAKI-1 renal 102% and 99.3% | A498 renal 104% and 94.8% | CCRF-CEM leukemia 102% and 97.1% | MOLT-4 leukemia 103% and 80.1%

COc1ccc(/C=C/C(=O)O)cc1OC
inactive: SK-MEL-2 melanoma 108% and 101% | EKVX NSCLC 106% and 103% | SN12C renal 101% and 105% | UO-31 renal 100% and 97.5% | TK-10 renal 102% and 92.5% | ACHN renal 104% and 112% | CAKI-1 renal 101% | A498 renal 104% | CCRF-CEM leukemia 98.1% | MOLT-4 leukemia 104% and 108%

O=C1Cc2ccccc2C(=O)N1
inactive: SK-MEL-2 melanoma 92.4% | EKVX NSCLC 99.2% | SN12C renal 96.7% | UO-31 renal 75.5% | TK-10 renal 91% | ACHN renal 82.1% | CAKI-1 renal 77% | A498 renal 103% | MOLT-4 leukemia 69.8%

Cc1ccc([N+](=O)[O-])cc1Br
inactive: SK-MEL-2 melanoma 95.6% | EKVX NSCLC 101% | SN12C renal 98.2% | UO-31 renal 92.1% | TK-10 renal 97.1% | ACHN renal 98.3% | CAKI-1 renal 101% | A498 renal 88.5% | MOLT-4 leukemia 81.7%

CCOC(=O)CN1CCC(C(=O)OCC)CC1
inactive: SK-MEL-2 melanoma 111% | EKVX NSCLC 127% | SN12C renal 99.7% | UO-31 renal 94.9% | TK-10 renal 106% | ACHN renal 111% | CAKI-1 renal 116% | A498 renal 91.5% | CCRF-CEM leukemia 89.5% | MOLT-4 leukemia 106%

COC(=O)c1nc(=S)[nH]c(C(=O)OC)c1C(=O)c1ccc(OC)cc1
inactive: SK-MEL-2 melanoma 104% | EKVX NSCLC 107% | SN12C renal 98.5% | UO-31 renal 86.8% | TK-10 renal 110% | ACHN renal 105% | CAKI-1 renal 94.5% | A498 renal 116% | MOLT-4 leukemia 107%

CCCCCCC(C)CC1=C(O)c2ccccc2C(=O)C1=O (stereo not drawn)
inactive: SK-MEL-2 melanoma 68.9% | EKVX NSCLC 62% | SN12C renal 46.6% | UO-31 renal 42.7% | TK-10 renal 60.5% | ACHN renal 37.5% | CAKI-1 renal 39.7% | A498 renal 54.3% | MOLT-4 leukemia 26.6%

NNc1ncnc2cccc(Cl)c12
inactive: SK-MEL-2 melanoma 95.3% | EKVX NSCLC 90.8% | SN12C renal 87.6% | UO-31 renal 89.1% | TK-10 renal 99.9% | ACHN renal 96.4% | CAKI-1 renal 107% | A498 renal 108% | CCRF-CEM leukemia 102% | MOLT-4 leukemia 108%

NC1=NC(c2ccccc2)N=C(Nc2ccccc2)N1 (stereo not drawn)
inactive: SK-MEL-2 melanoma 100% and 84.3% | EKVX NSCLC 79.3% and 90.5% | SN12C renal 98.6% and 99.1% | UO-31 renal 105% and 89.7% | TK-10 renal 94% and 102% | ACHN renal 97.9% and 84.1% | CAKI-1 renal 74.2% and 93.8% | A498 renal 96.3% and 110% | CCRF-CEM leukemia 49.6% and 95.1% | MOLT-4 leukemia 65.7% and 71.4%

O=C(NC(=O)c1ccc(F)c(Cl)c1)NC1CC1
inactive: SK-MEL-2 melanoma 107% | EKVX NSCLC 89.6% | SN12C renal 102% and 87.9% | UO-31 renal 96.8% | TK-10 renal 94.3% and 96.1% | ACHN renal 106% and 108% | CAKI-1 renal 104% and 87.1% | CCRF-CEM leukemia 97.2% and 101%

Nc1nc(-c2ccccn2)cc(-c2cc(-c3ccccn3)nc(N)n2)n1
inactive: SK-MEL-2 melanoma 112% | EKVX NSCLC 102% | SN12C renal 108% | UO-31 renal 91.1% | TK-10 renal 107% | ACHN renal 110% | CAKI-1 renal 96.7% | CCRF-CEM leukemia 101% | MOLT-4 leukemia 106%

C/C(CC(C)C)=N/NC(N)=S
inactive: SK-MEL-2 melanoma 107% | EKVX NSCLC 59.6% | SN12C renal 87.2% | UO-31 renal 62.1% | TK-10 renal 105% | ACHN renal 98.3% | CAKI-1 renal 104% | MOLT-4 leukemia 52.1%

O=c1[nH]c(=S)[nH]n1C(=S)n1[nH]c(=S)[nH]c1=O
inactive: SK-MEL-2 melanoma 106% | EKVX NSCLC 105% | SN12C renal 101% | UO-31 renal 80.5% | TK-10 renal 106% | ACHN renal 99.3% | CAKI-1 renal 94.8% | MOLT-4 leukemia 112%

Nc1ccccc1SC(CC(=O)c1ccccc1)c1cccc([N+](=O)[O-])c1 (stereo not drawn)
inactive: SK-MEL-2 melanoma 113% and 81.9% | EKVX NSCLC 96.5% | SN12C renal 87.7% and 88.8% | UO-31 renal 71.6% and 61.5% | TK-10 renal 131% and 113% | ACHN renal 90.1% and 90.7% | CAKI-1 renal 70.9% and 95.2% | CCRF-CEM leukemia 53.3% and 34.9% | MOLT-4 leukemia 87.6% and 55%

O=C1C2=C(Nc3cc(Cl)ccc3N2)OC1c1c[nH]c2ccc(COc3ccccc3)cc12 (stereo not drawn)
inactive: SK-MEL-2 melanoma 86.7% | EKVX NSCLC 55% | SN12C renal 71.3% | UO-31 renal 51.2% | TK-10 renal 71.6% | ACHN renal 60% | CAKI-1 renal 52.1% | MOLT-4 leukemia 77.3%

CCOP(C)(=O)/C(Cc1ccc(OC)c(OC)c1)=N\O (stereo not drawn)
inactive: SK-MEL-2 melanoma 111% | EKVX NSCLC 98.3% | SN12C renal 103% | UO-31 renal 91.2% | TK-10 renal 107% | ACHN renal 106% | CAKI-1 renal 103% | A498 renal 104% | MOLT-4 leukemia 112%

COC(=O)c1nc(N)nc(C(=O)OC)c1C(=O)c1ccc(F)cc1
inactive: SK-MEL-2 melanoma 105% | EKVX NSCLC 104% | SN12C renal 103% | UO-31 renal 92.4% | TK-10 renal 109% | ACHN renal 116% | CAKI-1 renal 96.1% | CCRF-CEM leukemia 106% | MOLT-4 leukemia 156%

Cc1nc(Nc2ccc(Cl)cc2)c2cnn(-c3ccccc3)c2n1
inactive: SK-MEL-2 melanoma 100% | EKVX NSCLC 91.3% | SN12C renal 102% | UO-31 renal 94.6% | TK-10 renal 95.4% | ACHN renal 105% | CAKI-1 renal 96.3% | CCRF-CEM leukemia 26.1% | MOLT-4 leukemia 106%

NCCCCCC(=O)O
inactive: SK-MEL-2 melanoma 110% [middle of 4 runs] | EKVX NSCLC 109% [middle of 4 runs] | SN12C renal 107% [middle of 4 runs] | UO-31 renal 89.3% [middle of 4 runs] | TK-10 renal 115% and 104% and 98.9% | ACHN renal 103% [middle of 4 runs] | CAKI-1 renal 94% [middle of 4 runs] | CCRF-CEM leukemia 101% and 90.4% and 108% | MOLT-4 leukemia 105% and 88.6% and 108%

COc1ccc([N+](=O)[O-])cc1OC
inactive: SK-MEL-2 melanoma 123% and 103% | EKVX NSCLC 98.6% and 102% | SN12C renal 99.6% and 108% | UO-31 renal 76.2% and 99.1% | TK-10 renal 98.9% and 108% | ACHN renal 99% and 93.5% | CAKI-1 renal 93.8% and 102% | CCRF-CEM leukemia 89.6% and 102% | MOLT-4 leukemia 91.2% and 104%

N#Cc1c(N)nc2c(c(-c3ccc(Cl)cc3)nn2-c2ccccc2)c1C#N
inactive: SK-MEL-2 melanoma 122% [100 µM] | EKVX NSCLC 83% [100 µM] | SN12C renal 105% [100 µM] | UO-31 renal 96.6% [100 µM] | TK-10 renal 128% [100 µM] | ACHN renal 86.9% [100 µM] | CAKI-1 renal 108% [100 µM] | CCRF-CEM leukemia 98.9% [100 µM] | MOLT-4 leukemia 114% [100 µM]

CC(=O)Nc1ccc2oc(=O)ccc2c1
inactive: SK-MEL-2 melanoma 101% | EKVX NSCLC 94.6% | SN12C renal 95.6% | UO-31 renal 91.3% | TK-10 renal 111% | ACHN renal 113% | CAKI-1 renal 88.1% | CCRF-CEM leukemia 109% | MOLT-4 leukemia 98.6%

CCOP(=O)(OCC)/C(C#N)=C/c1c(C)[nH]c2ccccc12
inactive: SK-MEL-2 melanoma 99.2% | EKVX NSCLC 97.4% | SN12C renal 92% | UO-31 renal 72.8% | TK-10 renal 93.2% | ACHN renal 102% | CAKI-1 renal 51% | A498 renal 116% | MOLT-4 leukemia 97.9%
